From PubChem BioAssay AID588346 (National Center for Advancing Translational Sciences (NCATS), 2011)
Inconclusive results are not listed. A call without a number means that no potency is given here. Calls of active or inactive are those of the source. Calls follow the shape of the dose curve; as a rule, active = well fitted curve in the direction sought with a large enough effect; inconclusive = small, poorly fitted or top-dose-only effect, or another doubt; inactive = no such curve, though single readings can be large or run the other way.

assay: qHTS Assay for Inhibitors of Histone Lysine Methyltransferase G9a: Hit Confirmation in b-rIgG Counterscreen; settings: AlphaScreen b-rIgG bead counterscreen, signal interference; series mostly up to 55.7 µM
Source text: Methylated lysines, on the N-terminal tails of histone proteins serve as epigenetic markers to recruit factors that can then modify local chromatin structure to lead to functional consequences. G9a and other members of the SUV39 family of the SET domain-containing superfamily of histone lysine methyltransferases (HMT) have been identified to specifically methylate Lys9 of histone H3 (H3K9). G9a catalyzes the mono- and di-methylation of H3K9 in mammalian euchromatic regions, where the resulting H3K9me2 is indicative of transcriptional repression. […] The inhibition of G9a will result in transcriptional activation and work synergistically with DNA methyltransferase and histone deacetylase inhibitors, to kill cancer cells. This qHTS assay for identification of G9a inhibitors is a chemiluminescence based AlphaScreen (PerkinElmer). Methylation of biotinylated-histone peptide is measured through specific antibody-based detection, in conjunction with streptavidin-coated donor and anti-IgG antibody-coated acceptor beads. The method is particularly well suited for detection of inhibitors acting by the desired histone peptide competitive mechanism and is applicable to testing other HMTs. Although AlphaScreen has significant advantages with its utility in a variety of epigenetic target assays, the primary screening data provided in this deposition should be used with caution due to the prevalence of screening artifacts. Because an AlphaScreen counterscreen is highly recommended to be run against any putative actives to eliminate non specific artifacts, this assay was used as a counterscreen. Quinn et al. A chemiluminescence-based method for identification of histone lysine methyltransferase inhibitors. Mol Biosyst 6(5): 782-8. 2010. PMID: 20567762 [2] Baell,Holloway. New substructure filters for removal of pan assay interference compounds (PAINS) from screening libraries and for their exclusion in bioassays. J Med Chem. 53(7):2719-40. 2010. PMID: 20131845 NIH Chemical Genomics Center [NCGC] NIH Molecular Libraries Probe Production Network [MLPCN] MLPCN Grant: MH084681-02 Assay Submitter (PI): Structural Genomic Consortium - Toronto, Peter Brown
Biotinylated rabbit-IgG (b-rIgG) (Santa Cruz Biotechnology, Inc., Santa Cruz, CA) was added to 1,536-well plates in a 3 uL dispense. Compounds were added in a 23 nL pin-transfer step, and plates were incubated at room temperature for 15 min. Streptavidin-coated donor and anti-rIgG acceptor AlphaScreen beads were added (1 uL) for final concentrations of 20 ug/mL each bead and 1 nM b-rIgG, and plates read on the Envision after a 15 min incubation at room temperature in the dark.

Structure (SMILES)	Potency
CCC(=O)N1CCN(c2ccc(NC(=O)c3ccc([N+](=O)[O-])o3)cc2Cl)CC1	inactive
COc1ccc2c(C)nc(Nc3nc(-c4ccccc4)cc(=O)[nH]3)nc2c1	inactive
CNC(=O)Oc1ccc2c(c1)[C@]1(C)CCN(C)[C@@H]1N2C	inactive
O=C1C=C(Nc2ccc(Cl)cc2)C(=O)N1c1ccc(Cl)cc1	inactive
CC(C)N(CCC(=O)c1ccc2ccccc2c1)Cc1ccccc1	inactive
CCN1CCc2nc(N)oc2CC1	inactive
O=C1CN(c2nc(-c3ccccc3)c3cc(Cl)ccc3n2)c2ccccc2N1	inactive
Cc1ccc(/C=[N+](\[O-])c2ccc(N(C)C)cc2)c2nsnc12	inactive
CCCCOC(=O)Cn1c2ccc(OC)cc2c2nc3ccccc3nc21	inactive
COc1cc2nc(N3CCN(C(=O)C4COc5ccccc5O4)CC3)nc(N)c2cc1OC (stereo not given)	inactive
CNc1nc(N2CCCN(C)CC2)nc2cc(OC)c(OC)cc12	inactive
O=C(N/N=C/c1ccccn1)c1cc(-c2ccc(Cl)cc2)nc2ccccc12	inactive
CCCC(=O)N1CCN(c2ccc(NC(=O)c3ccc([N+](=O)[O-])o3)cc2Cl)CC1	inactive
C/C=C/c1ccc(OCC(=O)OCC(=O)NC2CC2)c(OC)c1	inactive
O=c1c2ccccc2nc(COc2ccccc2)n1/N=C/c1c[nH]c2ccccc12	inactive
Oc1ccc(Br)cc1C=Nc1ccc2c3c(cccc13)CC2	inactive
COc1ccc2c(C)cc(SCC(=O)N(C)C3CCS(=O)(=O)C3)nc2c1 (stereo not given)	inactive
N=c1n(CC(=O)c2ccc([N+](=O)[O-])cc2)c2ccccc2n1Cc1ccccc1Cl	inactive
CN(c1ccccc1)S(=O)(=O)c1nnc(NC(=O)c2ccccc2)s1	inactive
COc1ccc(C(=O)/C=C/Sc2nc3ccccc3o2)cc1	inactive

Structure (SMILES)	Potency
Oc1c(N=Nc2ccccn2)ccc2ccccc12	11.2 µM (active)
Ic1ccc(N2CCN(Cc3c[nH]c4ncccc34)CC2)cc1	inactive
COc1ccccc1N1CCN(CCN2C(=O)CC3(CCCC3)CC2=O)CC1	inactive
O=C(CSc1cccc2cccnc12)N1CCCC1	inactive
NC(=O)c1cc[n+](CC2=C(C(=O)O)N3C(=O)[C@@H](NC(=O)[C@@H](c4ccccc4)S(=O)(=O)[O-])[C@H]3SC2)cc1	inactive
NC(=S)N/N=C/c1ncc(C(F)(F)F)cc1Cl	inactive
CC(C)C(=O)NC(c1ccc(N(C)C)cc1)c1ccc2cccnc2c1O (stereo not given)	inactive
CC1=NN(c2nc3ccccc3[nH]2)C(=O)C1Cc1ccccc1 (stereo not given)	inactive
COc1ccc(NC(=O)CSc2nc3c(oc4ccccc43)c(=O)n2Cc2ccco2)cc1Cl	inactive
COCCNC(=S)N/N=C(\C)c1ccccc1O	inactive
Nc1nc2ccc(Cl)cc2c2nc(-c3ccco3)nn12	inactive
COc1ccc(NC(=O)c2ccc(-c3ccc(-c4noc(C)n4)cc3C)cc2)cc1N1CCN(C)CC1	28.2 µM (active)
C[n+]1cc2c3c(ccc2c2ccc4cc5c(cc4c21)OCO5)OCO3	inactive
Cc1ccc(C(C)C)c(OCc2ccc(C(=O)N/N=C/c3cccc(O)c3O)cc2)c1	inactive
CSc1nsc(/C=C/Nc2cccc(Cl)c2)c1C#N	inactive
O=C(NN1C(=O)c2ccccc2NC1c1ccc([N+](=O)[O-])o1)c1ccc([N+](=O)[O-])cc1 (stereo not given)	inactive
COc1cc2c(cc1C(F)(F)F)N(C(=O)Nc1cc(F)cc(-c3cccnc3)c1)CC2	inactive
CCOn1c(=O)c[n+]([O-])c2ccccc21	inactive
COc1cccc(N2CCN(S(=O)(=O)c3ccc(-n4cnnn4)cc3)CC2)c1	inactive
O=C(CSc1cccc[n+]1[O-])c1ccccc1Br	inactive
